# Source: PubChem BioAssay (National Center for Advancing Translational Sciences (NCATS))
# Rows were chosen to be rich in hits. Some 0.71% of all compounds tested hit in one or more screens of this group.
# ERG-DNA inh: qHTS for Small Molecule Inhibitors of the ERG Ets/DNA interaction. Transcriptional regulator ERG (Homo sapiens), P11308. fluorescence polarization, His-ERG Ets domain / labelled DNA. Potency, µM (highest dose often 76.9 µM), for inactives: top-dose FP activity, negative = inhibition, actives largely listed as inhibitors. 370,000 compounds, 0.028% hits; active means well fitted inhibition curve with a large enough effect in the polarisation, with a control signal flat; inconclusive means small, poorly fitted or top-dose-only effect, or effect the other way, or a change in a side signal; inactive means no such curve, though single readings can be large or run the other way; the % refers to the polarisation;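 further: polarization taken with two DNA probes labelled with fluorescein and Texas red; % of control where 0% means no effect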
# Target sequence (P11308 whole entry, looked up, the tested form may be a part): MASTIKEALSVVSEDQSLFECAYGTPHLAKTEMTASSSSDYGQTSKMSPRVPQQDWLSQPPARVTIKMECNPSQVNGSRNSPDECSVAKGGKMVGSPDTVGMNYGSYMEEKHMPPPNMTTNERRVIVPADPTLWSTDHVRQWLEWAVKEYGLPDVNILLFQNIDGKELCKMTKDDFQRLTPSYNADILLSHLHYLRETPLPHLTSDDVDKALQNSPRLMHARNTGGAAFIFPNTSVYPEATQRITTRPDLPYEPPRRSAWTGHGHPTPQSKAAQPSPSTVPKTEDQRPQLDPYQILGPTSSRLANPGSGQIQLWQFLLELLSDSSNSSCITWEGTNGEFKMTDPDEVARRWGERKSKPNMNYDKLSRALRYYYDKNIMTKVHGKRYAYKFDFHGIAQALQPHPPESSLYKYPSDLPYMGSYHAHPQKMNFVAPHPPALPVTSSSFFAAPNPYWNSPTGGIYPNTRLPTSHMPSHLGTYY
#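 His-tagged ERG Ets domain (1 uM in the protein solution; 300mM KCl, 50mM Tris-HCl, 1mM EDTA, 1mM DTT, pH 7.5) received compound, then a probe mix of 5 nM fluorescein-DNA and 100nM Texas-615-DNA. Fluorescence polarization was read for both dyes.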
# BLM helicase inh: qHTS Assay for Inhibitors of Bloom's syndrome helicase (BLM) | RecQ-like DNA helicase BLM (Homo sapiens), P54132 | recombinant BLM DNA unwinding, fluorescence dequenching | Potency, µM (doses to about 56.1 µM), for the others: top-dose activity change, negative = inhibition, usual class: inhibitors | 350,000 compounds, 0.2% hits | AID 2528, 2010;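 further: plate controls were vehicle for no effect and no enzyme for full effect; nearly all actives have a fitted effect of over 35% in size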
# RECQ1 inh-1: qHTS Assay for Inhibitors of RecQ-Like Dna Helicase 1 (RECQ1) | ATP-dependent DNA helicase Q1 (Homo sapiens), P46063 | RECQ1 DNA unwinding, red fluorescence kinetic read | Potency, µM (top dose mostly 57.3 µM), for inactives: at the highest dose activity, negative = inhibition, actives largely listed as inhibitors | 240,000 compounds, 0.54% hits | AID 2549, 2010;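 further: plate controls were vehicle for no effect and no enzyme for full effect; nearly all actives have a fitted effect of over 30% in size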
#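 RECQ1T1 50 nM; forked duplex (20 bp + 30-nt ss tails) 200 nM, ATP 2 mM final; pH 8.0, 2 mM MgCl2, 2.5 ug/ml poly(dI-dC); 15 min compound preincubation; discontinuous kinetic read over 2 h at RT.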
# TR SRC2 fluor cs: Total Fluorescence Counterscreen for Inhibitors of the Interaction of Thyroid Hormone Receptor and Steroid Receptor Coregulator 2; TRb/SRC2 Texas Red total fluorescence interference; Potency, µM (top dose mostly 106 µM), inactives show top-dose fluorescence change, negative = quenching; 280,000 compounds, 0.29% hits; AID 1479, 2009; active means well fitted curve in either direction with a large enough effect; inconclusive means small, poorly fitted or top-dose-only effect; further: on the % scale 0 is the no-effect control and ±100 the full control effect
#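 Human TRβ ligand-binding domain (0.6 uM) and Texas Red SRC2 peptide (20 nM) in Tris buffer with 1 uM T3 and 5% DMSO were incubated with pinned compound for 5 hr at ambient temperature. Total fluorescence was computed as S + 2P (555/632 nm).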
# GoLoco inh red: qHTS Assay for Inhibitors of RGS12 GoLoco Motif Activity (Red Fluorophore). Guanine nucleotide-binding protein G(i) subunit alpha-1 (Homo sapiens), P63096. Gai1:RGS12 GoLoco peptide FP, rhodamine, 10 min. 230,000 compounds, 0.44% hits. Potency, µM (titrated, usually from 61.6 µM), without a hit: at the top dose activity, negative = inhibition, hits mostly inhibitors; active means well fitted inhibition curve with a large enough effect, not every such curve was filed as active; inactive means no such curve, though single readings can be large or run the other way; further: on the % scale 0 is the no-effect control and ±100 the full control effect; nearly all actives have a fitted effect of over 30% in size
# TRb-SRC2 inh: qHTS for Inhibitors of the Interaction of Thyroid Hormone Receptor and Steroid Receptor Coregulator 2; TRbeta-SRC2 peptide binding, fluorescence polarization; receptor liganded with 1 µM T3; Potency, µM (titrated, usually from 106 µM), inactives show at the highest dose activity change, negative = inhibition, most hits filed as inhibitors; 280,000 compounds, 0.065% hits; AID 1469, 2008;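 further: plate controls were bound peptide for no effect and peptide without receptor for full effect; nearly all actives have a fitted effect of over 50% in size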
#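 Fluorescence polarization of 20 nM Texas Red SRC2 peptide (20-aa NR interaction domain) bound to 0.6 uM human TRb ligand-binding domain, with 1 uM T3, after 5 hr at ambient temperature; inhibition seen as decreased polarization.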
# RECQ1 inh conf: Confirmation qHTS Assay for Inhibitors of RecQ-Like Dna Helicase 1 (RECQ1); Potency, µM (doses to about 229 µM), inactives show top-dose activity change, negative = inhibition, hits mostly inhibitors; AID 2708, 2010; RECQ1 helicase DNA unwinding, fluorescence; shares compounds with RECQ1 inh-1; 610 compounds, 28% hits; further: on the % scale 0 is the no-effect control and ±100 the full control effect; nearly all actives have a fitted effect of over 45% in size
# RECQ1 ADP FP: Counterscreen for RECQ1 Inhibitors: ADP Fluorescence Polarization Displacement Assay. ADP fluorescence polarization displacement counterscreen. shares compounds with RECQ1 inh-1. Potency, µM (highest dose often 228 µM), for inactives: at the top dose activity change, negative = inhibition, usual class: inhibitors. 530 compounds, 27% hits. AID 2711, 2010; further: on the % scale 0 is the no-effect control and ±100 the full control effect; nearly all actives have a fitted effect of over 45% in size
# RECQ1 inh-2: Confirmation qHTS Assay for Inhibitors of RecQ-Like Dna Helicase 1 (RECQ1) - Round 2 Cherry Picks | shares compounds with RECQ1 inh-1 | recombinant RECQ1 DNA unwinding, red fluorescence | Potency, µM (top dose mostly 119 µM), inactives show at the top dose activity, negative = inhibition, actives largely listed as inhibitors | 1,100 compounds, 15% hits; further: on the % scale 0 is the no-effect control and ±100 the full control effect; nearly all actives have a fitted effect of over 50% in size
# Numbers without * were called inactive; i = inactive; ? = inconclusive; nt = no result shown; [ ] = remark or other dose. Unless noted, the call rests on the fitted dose curve; in most records, active means well fitted curve in the direction sought with a large enough effect; inconclusive means small, poorly fitted or top-dose-only effect, or another doubt; inactive means no such curve, though single readings can be large; an effect the other way counts as inactive or inconclusive. Potency means the concentration at half of the fitted maximal effect.
SMILES,ERG-DNA inh,BLM helicase inh,RECQ1 inh-1,TR SRC2 fluor cs,GoLoco inh red,TRb-SRC2 inh,RECQ1 inh-2,others
CC(C)c1cc(/C=C(\C#N)C(=O)NCCCc2ccccc2)cc(C(C)C)c1O,nt,nt,-8%,-3%,5%,-2%,nt,
COc1ccc(Cl)cc1C(=O)Nc1cccc(-c2ccc3nncn3n2)c1,30%,-12%,?,-16%,31%,0%,?,
Cc1cc(C(=O)CSc2nnc(-c3ccco3)o2)c(C)n1CC1COc2ccccc2O1 (configuration not stated),-9%,-9%,32µM*,?,35%,8%,-10%,
COCOc1ccc(Br)cc1C(=O)/C=C\c1ccc2c(c1)OCO2,nt,-11%[12.4 µM],12%[11.5 µM],1%[11.2 µM],nt,-3%[11.2 µM],nt,
COc1ccc(C(=O)Nc2ccc(N3CCOCC3)cc2)cc1OC,-2%,-5%,i,0%,-3%,-4%,nt,
O=C(/C=C/c1ccco1)N(Cc1ccc(F)cc1)C1CCS(=O)(=O)C1 (configuration not stated),-4%,-5%,?,-1%,-1%,-5%,-4%,
C(=C\c1ccco1)/c1ccc2ccccc2n1,-5%,?,8.9µM*,-8%,82%,-3%,-1%,RECQ1 inh conf=?;RECQ1 ADP FP=45µM*
COc1ccc(CNC(=O)c2sc3nc4n(c(=O)c3c2C)CCCCC4)cc1,-1%,-8%,nt,-13%,nt,4%,nt,
O=C(OC1C[C@@H]2CC3C[C@H](C1)N2CC3=O)c1c[nH]c2ccccc12 (some centres not stated),nt,-6%,nt,nt,nt,nt,nt,
O=C(O)c1ccc(NS(=O)(=O)c2ccc3c(c2)C2C=CCC2C(c2ccccc2F)N3)cc1 (configuration not stated),-11%,7%,?,-2%,50%,9%,-14%,
O=C(NCc1ccc(F)cc1)c1nnc(Cc2cccc(F)c2)o1,2%,-5%,nt,?,nt,-3%,nt,
Cc1ccc2nc(-c3ccccc3N)[nH]c2c1,-4%,-9%,i,-15%,16%,9%,nt,
O=C(Nc1ccccc1)N1CCC(c2nc(-c3ccc(S(=O)(=O)N4CCOCC4)cc3)no2)CC1,-1%,-3%,i,0%,2%,6%,nt,RECQ1 inh conf=8%;RECQ1 ADP FP=-16%
CCOC(=O)c1ccc(NC(=S)N2CCSC2c2ccc(Cl)cc2)cc1 (configuration not stated),-1%,-6%,?,-1%,10%,16%,-10%,
C=CC(=O)OCCOc1ccccc1,nt,nt,nt,3%[201 µM],nt,?,nt,
Cc1ccc(S(=O)(=O)N2CCCCC2)cc1NC(=O)Cn1ccc(C(F)(F)F)n1,-9%,-6%,40µM*,-2%,-7%,1%,-5%,
Cc1ccc(S(=O)(=O)Oc2ccc(C3C4=C(CCCC4=O)OC4=C3C(=O)CCC4)cc2)cc1,-3%,-11%,-10%,-3%,-20%,-5%,nt,
CCN(CC)CCNC(=O)C(=O)Nc1c2c(nn1-c1ccc(F)cc1)CSC2,-3%,3%,nt,0%,nt,-5%,nt,
COc1ccc(S(=O)(=O)NCCSCc2ccco2)cc1,-4%,-16%,?,-6%,7%,-27%,-15%,
N/C(=N\NC(=O)c1ccccc1Cl)c1cc2ccccc2oc1=O,-2%,-7%,28µM*,-1%,10%,-10%,-6%,
COc1ccc(CN(CCC(c2ccccc2)c2ccco2)C(=O)c2ccco2)cc1 (configuration not stated),-2%,-19%,?,-1%,27%,-23%,nt,
COc1cc(O)c2c(c1)OC(c1ccc(O)cc1)CC2=O (configuration not stated),3%,-10%,-10%,0%,1%,2%,nt,
CCCCC/C=C\C/C=C\C/C=C\C=C\C(O)CCCC(=O)O (configuration not stated),nt,-5%,0%,1%,6%,-2%,nt,
CN(C)c1ccc(-c2nc3ccccn3c2Nc2ccc3c(c2)OCCO3)cc1,-3%,-3%,nt,0%,nt,4%,nt,
N[C@@H](Cc1ccc(O)c(O)c1)C(=O)O,4%,-6%[21.4 µM],13µM*,-2%[201 µM],6%[21.6 µM],-3%[201 µM],nt,RECQ1 inh conf=-38%[69.1 µM];RECQ1 ADP FP=2.2µM*
SMILES,ERG-DNA inh,BLM helicase inh,RECQ1 inh-1,TR SRC2 fluor cs,GoLoco inh red,TRb-SRC2 inh,RECQ1 inh-2,others
Nc1cc(=O)[nH]c(SCC(=O)N2N=C(c3ccc(Cl)cc3)CC2c2ccco2)n1 (configuration not stated),1%,-3%,?,-3%,44%,3%,-49%,
O=C(c1ccc2c(=O)n(CCc3ccccc3)c(=O)[nH]c2c1)N1CCN(c2ccccc2)CC1,-7%,-5%,nt,nt,nt,nt,nt,
Cc1ccc(N2C(=O)C3C(C2=O)C(C(=O)c2ccc(Cl)cc2)N2CCCC32)cc1 (configuration not stated),3%,-3%,25µM*,5%,24%,-2%,-28%,
Cc1cc(C)cc(C(=O)NCC(=O)OCC(=O)N2c3ccccc3NC(=O)C2(C)C)c1,-4%,-25%,?,2%,2%,1%,-23%,
CC(=O)Oc1ccc2c(=O)c(Oc3ccccc3)coc2c1OC(C)=O,-3%,-9%,3.5µM*,-8%,6%,-3%,25µM*,
CCCCC(CC)COC(=O)/C=C\C(=O)OCC(CC)CCCC (configuration not stated),nt,nt,nt,-6%[201 µM],nt,3%[201 µM],nt,
